Assay outcomes from PubChem.
BJeLR viability: MLPCN primary cell-based screen for lethality selective to Ras in HRASV12 cells. BJeLR (HRASV12) viability, CellTiter-Glo ATP luminescence, 48 h. inhibition, % (concentration not given with the values). 300,000 tested, 0.17% active. AID 1554, 2009; in the data active means inhibition above about 50%
MazEF act: activators of E. coli MazEF toxin-antitoxin RNase, primary screen, biochemical, fluorescence, uHTS. Endoribonuclease toxin MazF (Escherichia coli (strain K12)), P0AE70. FAM/BHQ RNA-DNA oligo cleavage fluorescence, 5 h. activation, % at 20 µM. 350,000 tested, 0.32% active. AID 504720, 2011; in the data active means activation above about 50%
Target sequence (P0AE70 whole entry, looked up): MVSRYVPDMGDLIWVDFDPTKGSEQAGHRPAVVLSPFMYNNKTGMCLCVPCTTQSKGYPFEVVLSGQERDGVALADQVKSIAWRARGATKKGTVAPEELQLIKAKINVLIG
ugtP null kill: growth inhibition of ugtP-null S. aureus, primary screen, RN4220 ugtP deletion, OD600; growth inhibition, % (concentration not given with the values); 16 h; 330,000 tested, 0.54% active; AID 1259309, 2017; in the data active means growth inhibition above about 68%
RN4220 kill: growth inhibition of S. aureus RN4220, primary screen, OD600. inhibition, % (concentration not given with the values). AID 1259311, 2017. 16 h. 330,000 tested, 0.33% active; in the data active means inhibition above about 85%
SSB-PriA inh: inhibitors of Klebsiella pneumoniae PriA binding to SSB C-terminal tail, primary screen, biochemical, AlphaScreen. PriA–SSB C-terminal tail interaction (Klebsiella pneumoniae). AlphaScreen SSBct-PriA binding, biotinylated peptide. inhibition, % at 33 µM. 430,000 tested, 0.6% active. AID 1272365, 2023; in the data active means inhibition mostly above about 37%, no sharp cut-off; inactive means mostly below about 20%
Numbers stand for hits; n = inactive; x = not tested or not shown; + = active, no number; ! = not active in a repeat. Compounds with a hit are over-represented: about 1.2% of the library has one in this group of screens.

SMILES	BJeLR viability	MazEF act	ugtP null kill	RN4220 kill	SSB-PriA inh
O=C(NN1C(=O)c2ccccc2NC1c1ccc([N+](=O)[O-])o1)c1ccc(Br)cc1 (stereo unspecified)	n	63.6	n	n	n
CSc1nc(N2CCOCC2)c2sccc2n1	n	n	n	n	n
Nc1nc2c(s1)CSc1ccccc1-2	x	x	x	x	n
COCCCn1c(=O)/c(=C\c2ccccc2OC(F)F)s/c1=C(/C#N)C(=O)NC(C)C	n	303	x	x	x
Cc1nc(NC(=O)c2ccc(-c3cc4ccccc4oc3=O)cc2)ccc1Br	n	n	n	n	n
O=S1(=O)c2c(Oc3cccc4ccccc34)cccc2OC(COCc2ccccc2)CN1C1CCCC1 (stereo unspecified)	x	n	x	x	n
Cn1c2ccc(F)cc2c2nc3ccccc3nc21	n	111	n	n	n
COc1ccc(OC)c(-c2c3cc(O)c(=O)cc-3oc3cc(O)c(O)cc23)c1	x	+	x	x	n
CCC(C)(C)c1ccc(OCCCC[n+]2ccc(C)cc2)c(C(C)(C)CC)c1	n	n	100.4	100.5	n
COc1ccc2c(c1)C(SCC(=O)NCCc1ccc(Cl)cc1)CC(C)(C)O2 (stereo unspecified)	n	n	n	n	n
CN(C)CCCN(C(=O)c1ccc(S(=O)(=O)N2CCc3ccccc32)cc1)c1nc2c(Cl)cccc2s1	n	n	n	n	46.4
COc1ccc(CCC(=O)Nc2cc(C)nn2-c2nc3c(cnn3-c3cccc(C)c3C)c(=O)[nH]2)cc1	x	x	x	x	n
O=C(CCl)Nc1cc(SCC(O)CO)cc([N+](=O)[O-])c1 (stereo unspecified)	81	n	n	n	n
CCCNC(=O)c1nnsc1S(=O)(=O)c1ccc(Cl)cc1	x	n	n	n	n
CCCOc1ccc(OC(=O)Cc2ccc(OC)c(S(=O)(=O)N3CCOCC3)c2)cc1	n	n	n	n	n
C=CCn1c(=O)/c(=C/c2cc(OC)c(OC)c(OC)c2)s/c1=C(/C#N)c1nc2ccccc2n1C	n	+	x	x	x
Cc1cc(C(=O)CN2C(=O)c3ccccc3C2=O)c(C)n1Cc1cccs1	n	68	n	n	n
CCn1c(C)cc(C(=O)COC(=O)c2cccnc2SC)c1C	x	n	n	n	n
O=C(O)c1ccc(C=NN=Cc2ccco2)cc1	x	n	x	x	n
CC(=NNc1ccc2nncn2n1)c1ccccn1	x	x	n	n	n
O=c1c2ccc(Cl)cc2nc(-c2cccc(C(F)(F)F)c2)n1O	n	n	99.8	95.9	n
COC(=O)c1cnc(NNS(=O)(=O)c2ccc(Cl)cc2)nc1C(F)(F)F	n	n	n	n	n
Cc1ccc(-c2nc3cnccn3c2Nc2ccc3c(c2)OCO3)cc1	n	n	n	n	38
O=S1(=O)C=C(Sc2nc3cc(Cl)ccc3o2)c2ccccc21	n	n	91	n	n
C=CCOc1ccc(CNC(C)(C)C)cc1OC	n	n	n	n	n
SMILES	BJeLR viability	MazEF act	ugtP null kill	RN4220 kill	SSB-PriA inh
Cc1ccccc1NC(=S)NC(=O)CCc1ccccc1	n	n	85	n	n
COc1ccc(-c2nc3cnccn3c2Nc2ccc3c(c2)OCO3)cc1	n	n	n	n	n
Nc1ncnc(N)c1N=Nc1ccccc1	n	n	n	n	n
O=C(CSc1n[nH]c(-c2ccccn2)n1)Nc1ccccc1F	n	n	n	n	50
CCN(CC)c1ccc(/C=N/Nc2nc3ccccc3[nH]2)c(O)c1	60	n	x	x	x
O=C(Nc1nnc(Cc2cccs2)o1)c1ccc2ncsc2c1	x	x	x	x	71.0
CCc1ccc(/C=C2/SC(=S)N(CCC(=O)Nc3cccnc3)C2=O)cc1	101.8	n	n	n	n
CC(C)(C)c1ccc(OCCn2cnc(Cl)c2Cl)cc1	x	x	x	x	98
O=C1c2cccc3cccc(c23)C(=O)N1CCN1CCN(CC(O)COc2ccccc2)CC1 (stereo unspecified)	n	n	x	x	n
CCN(CC)CCN(C(=O)c1ccc(C(=O)c2ccccc2)cc1)c1nc2c(OC)ccc(OC)c2s1	x	x	x	x	49
Nc1ncnc(N2CCN(c3ccc([N+](=O)[O-])cc3)CC2)c1[N+](=O)[O-]	x	x	x	x	n
c1coc(CNc2nc(N3CCCCC3)nc3ccccc23)c1	n	n	n	n	n
COc1cc2c(C#N)c(N3CCCC3)nc(N)c2c(N)n1	n	90!	n	n	n
Cc1csc(N2CCCC2c2nc3cc(Cl)c(N4CCCCC4)cc3n2CCOCCO)n1 (stereo unspecified)	n	n	n	n	n
O=C(NNC(=O)c1cccc2ccccc12)c1cccc(Br)c1	x	n	n	n	n
O=[N+]([O-])c1ccc(Cl)c(-c2ccc(C=Nn3cnnc3)o2)c1	x	x	n	n	n
CCCc1cc(=O)[nH]c(-n2nc(C)cc2NC(=O)C(C)(C)CCl)n1	x	x	x	x	44
CCN(CC)Cc1c(C(=O)N/N=C/c2ccc(OCc3ccccc3C)cc2)nnn1-c1nonc1N	n	n	x	x	x
O=C(Nc1ccccc1)C(Cl)C(=O)c1ccccc1 (stereo unspecified)	n	n	91.6	n	n
Cc1c(CCC(=O)O)c(=O)oc2c(C)c3occ(-c4ccc(Cl)cc4)c3cc12	n	n	100.7	96.4	n
CCCCC(=O)NC(=S)Nc1cccc(Cl)c1N1CCCCC1	n	n	n	n	n
O=[N+]([O-])c1cccnc1N1CCC(c2cc(-c3cccc(C(F)(F)F)c3)n[nH]2)CC1	n	n	90	n	n
O=C(Cc1ccccc1)N/N=C/c1ccc(-c2ccc([N+](=O)[O-])cc2)o1	n	348	x	x	x
CCCn1nnnc1NCc1ccc(N(CC)CC)cc1	n	554.9	n	n	n
CCC(NC(=O)c1ccccc1NC(=O)c1ccccc1)C(=O)OC (stereo unspecified)	n	n	n	n	52.0
SMILES	BJeLR viability	MazEF act	ugtP null kill	RN4220 kill	SSB-PriA inh
CC(C)C1Nc2c(O)cc(Cl)c([N+](=O)[O-])c2C2C=CCC21 (stereo unspecified)	n	n	93.2	87.4	n
O=C(NCCn1ccnc1-c1ncccn1)c1ccc(S(=O)(=O)N2CCOCC2)cc1	x	x	x	x	92
Cc1cccc(-n2ccnc2SCC(=O)Nc2ccc([N+](=O)[O-])cc2)c1C	x	x	x	x	51
c1ccc(-c2noc(-c3ccc4c(c3)OCO4)n2)nc1	92	n	n	n	n
CCCCC(=O)NC(=S)Nc1ccccc1N1CCCCC1	n	n	84	n	n
Cc1cccc(N2C(=O)c3cccc4c(N5CCCCC5)c([N+](=O)[O-])cc(c34)C2=O)c1C	n	n	x	x	n
CCC(=O)Nc1cc(SCCO)cc([N+](=O)[O-])c1	n	n	n	n	n
Cc1ccc(C)n1CC(=O)Nc1nc(-c2ccccn2)cs1	x	x	x	x	100
CCC(NC(=O)c1ccccc1NC(=O)c1ccc(OC)cc1)C(=O)N1CCCC1 (stereo unspecified)	n	n	n	n	n
Cc1ccccc1NC(=S)NCc1ccc2c(c1)cc(C)n2C	n	n	n	n	n
Cc1nn(-c2ccccc2)c(N)c1N=Nc1ccc(Cl)cc1	n	n	n	n	n
CCOc1ccc(C2CC(c3cccc(OC)c3)n3nc(N)nc3N2)cc1 (stereo unspecified)	n	n	n	n	n
O=[N+]([O-])c1ccc(-c2cn3c(n2)SCC3)cc1	n	n	n	n	n
